Source: PubChem BioAssay (NCATS)
Records with an inconclusive call do not appear. Entries that show only a call come without a potency. Active and inactive are the calls of the source. Calls come from the whole dose curve; as a rule, active = well fitted curve in the direction sought with a large enough effect; inconclusive = small, poorly fitted or top-dose-only effect, or another doubt; inactive = no such curve, though single readings can be large; an effect the other way counts as inactive or inconclusive.

Key:
[1] = Primary qHTS for inhibitors of nuclear receptor binding SET domain protein 2 (NSD2) in an isogenic RCH-ACV NSD2 p.E1099K mutant (9B) (AID 1645876); note: nearly all actives have a fitted effect of over 70% in size; note: potency is the fitted concentration of half-maximal effect
[2] = Primary qHTS for inhibitors of nuclear receptor binding SET domain protein 2 (NSD2) in an RCH-ACV wild type WT cells (2C) (AID 1645877); note: nearly all actives have a fitted effect of over 70% in size; note: potency is the fitted concentration of half-maximal effect
[3] = biological target: Glutathione peroxidase 1 (Homo sapiens) (UniProt P07203); assay: Primary qHTS Assay for Inhibitors of Recombinant Selenoprotein Glutathione Peroxidase 1 (GPX1) (AID 1845191); note: nearly all actives have a fitted effect of over 65% in size
In short: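 GR-coupled readout: NADPH consumption tracked by fluorescence, ex 340/em 450 nm, at t=0 and after 15 min at RT. Final mix 10 nM GPX1, 1 mM GSH, 0.5 mM CHP, 0.5 mM NADPH, 100 nM GR, 0.01% BSA, following 30 min enzyme–compound preincubation.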

[4] = NCATS anti-infectives library activity on HEK293 viability as a counter-qHTS vs the C. elegans viability qHTS (AID 1745854)
In short: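 CellTiter-Glo luminescence, read on a CCD imager, scored viability of HEK293 cells after 24 hr compound exposure at 37C. Library tested in several concentrations, 1:5 steps, up to 41.7 uM; digitonin served as control.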

Sequence of Glutathione peroxidase 1 (Homo sapiens) (P07203 whole entry, looked up): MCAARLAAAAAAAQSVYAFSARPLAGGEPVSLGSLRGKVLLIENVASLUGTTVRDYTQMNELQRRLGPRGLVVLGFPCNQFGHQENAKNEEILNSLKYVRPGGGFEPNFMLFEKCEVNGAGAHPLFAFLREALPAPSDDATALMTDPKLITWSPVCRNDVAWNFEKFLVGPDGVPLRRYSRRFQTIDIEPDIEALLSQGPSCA

Question: For `O=C1NC(Cc2c[nH]c3ccccc23)C(=O)NC1Cc1c[nH]c2ccccc12` (stereo not drawn), which Potency [1] is on record?
Answer: The Potency was “inactive”.

Question: What about the Potency [2] of the same compound?
Answer: The Potency was “inactive”.

Question: And the Potency [3]?
Answer: The Potency was “inactive”.

Question: Which results are given for `CCC(C)C(=O)OC1CC(O)C23C4OCC5(C(O)CC2C1(C)C(O)O4)C3C(=O)CC1(C)C(c2ccoc2)CC2OC215` (stereo not drawn)?
Answer: Potency [1]: 399 nM (active); Potency [2]: 126 nM (active); Potency [3]: inactive

Question: For `Cc1ccc(S(=O)(=O)c2ccc([N+](=O)[O-])o2)cc1`, which Potency [1] is on record?
Answer: The Potency was 649 nM (active).

Question: And the Potency [2]?
Answer: Its Potency is 163 nM (active).

Question: And the Potency [3]?
Answer: Its Potency is “inactive”.

Question: For `C[C@@H]1CC[C@]2(C(=O)O)CC[C@]3(C)C(=CCC4[C@@]5(C)C[C@@H](O)[C@H](O)[C@@](C)(CO)C5CC[C@]43C)C2[C@]1(C)O` (stereo partly drawn), which Potency [1] is on record?
Answer: Its Potency is “inactive”.

Question: And the Potency [2]?
Answer: The Potency was “inactive”.

Question: What about the Potency [3] of the same compound?
Answer: The Potency was “inactive”.

Question: For `CC1=C(C(=O)O[C@@H]2O[C@H](COC3OCC(O)C(O)C3O)[C@@H](O)[C@H](O)[C@H]2O)C(C)(C)CCC1` (stereo partly drawn), which Potency [1] is on record?
Answer: Its Potency is “inactive”.

Question: What about the Potency [2] of the same compound?
Answer: Its Potency is “inactive”.

Question: What about the Potency [3] of the same compound?
Answer: The Potency was “inactive”.

Question: Which Potency [1] does the source give for `C[C@@H]1CCC2C(C)(C)[C@H](O)CC[C@]2(C)[C@@]12Cc1c(O)cc3c(c1O2)CN([C@@H](CCC(=O)O)C(=O)O)C3=O` (stereo partly drawn) here?
Answer: The Potency was “inactive”.

Question: What about the Potency [2] of the same compound?
Answer: The Potency was “inactive”.

Question: And the Potency [3]?
Answer: The Potency was “inactive”.

Question: What does the source list for `CC(C)c1ccc2c(c1)C(=O)CC1[C@@](C)(C(=O)O)CCC[C@]21C` (stereo partly drawn)?
Answer: Potency [1]: inactive; Potency [2]: inactive; Potency [3]: inactive

Question: For `CC1=C2C3OC(=O)C(C)C3(O)CCC2(C)CCC1O` (stereo not drawn), which Potency [1] is on record?
Answer: The Potency was “inactive”.

Question: And the Potency [2]?
Answer: Its Potency is “inactive”.

Question: What about the Potency [3] of the same compound?
Answer: The Potency was “inactive”.

Question: What does the source list for `C=C1C[C@]23C[C@H]1CC[C@H]2[C@@]1(C)CCC[C@@]2(C)C(=O)O[C@@H]([C@@H]3O)[C@@H]12`?
Answer: Potency [1]: inactive; Potency [2]: inactive; Potency [3]: inactive

Question: For `Nc1ncnc2c([C@@H]3N[C@H](CO)[C@@H](O)[C@H]3O)c[nH]c12`, which Potency [4] is on record?
Answer: Its Potency is “inactive”.
